# Source: PubChem BioAssay (NCATS)
# Unmarked numbers belong to inactive results. For some of these results: Measured potencies and affinities stand elsewhere. Active and inactive are the calls of the source. The rule behind the calls is not given here.
# Experiments:
# [1] = Ebola virus entry assay, green fluorescence channel
# [2] = Ebola virus entry assay, blue channel fluorescence
# [3] = Ebola virus entry assay, ratio channel
# [4] = Ebola virus entry assay, reporter ratio channel; Channel type: primary
# Throughout, for efficacy: 0% is about no effect.
SMILES,efficacy [1] [%],AC50 [2],AC50 [3],AC50 [4],outcome [3],outcome [2],outcome [4]
O=C(CCCN1CCC(O)(c2cccc(C(F)(F)F)c2)CC1)c1ccc(F)cc1,61.9,25.1 µM (active),20 µM (active),20 µM (active),,,
COC(=O)Nc1nc2ccc(S(=O)c3ccccc3)cc2[nH]1 (configuration not stated),35.9,3.16 µM (active),1.78 µM (active),1.78 µM (active),,,
Cc1c(C)n(Cc2ccccc2)c2ccc(C(=O)OCCN(C)C)cc12,60.6,3.16 µM (active),3.16 µM (active),3.16 µM (active),,,
CCCCCCCCCCCCCCCC[n+]1ccccc1,-209,20 µM (active),14.1 µM (active),14.1 µM (active),,,
O=C(NC1CCN(CCc2c[nH]c3ccccc23)CC1)c1ccccc1,90.8,25.1 µM (active),35.5 µM (active),35.5 µM (active),,,
NC(=NCCCCCCN=C(N)/N=C(\N)Nc1ccc(Cl)cc1)/N=C(\N)Nc1ccc(Cl)cc1,-197,39.8 µM (active),,39.8 µM (active),inactive,,
Cc1nc2n(c(=O)c1CCN1CCC(C(=O)c3ccc(F)cc3)CC1)CCS2,91.8,,,,inactive,inactive,inactive
CC(C)COCC(CN(Cc1ccccc1)c1ccccc1)N1CCCC1 (configuration not stated),-190,2.82 µM (active),2 µM (active),2 µM (active),,,
Cc1cc(C(C)(C)C)c(O)c(C)c1CC1=NCCN1,52,39.8 µM (active),,39.8 µM (active),inactive,,
C[C@@]12C(=O)OC(=O)[C@]1(C)C1CCC2O1,65.6,5.62 µM (active),7.94 µM (active),7.94 µM (active),,,
CCN(CC)CCOc1ccccc1C(=O)CCc1ccccc1,42.3,15.8 µM (active),14.1 µM (active),14.1 µM (active),,,
c1ccc2c(c1)CCc1ccccc1N2,-29.2,17.8 µM (active),,,inactive,,inactive
Cc1nc(C2CCCCC2)c(-c2ccc(S(N)(=O)=O)c(F)c2)o1,44.4,39.8 µM (active),31.6 µM (active),31.6 µM (active),,,
CN1CCCN(C(c2ccccc2)c2ccc(Cl)cc2)CC1 (configuration not stated),53.7,3.16 µM (active),3.16 µM (active),3.16 µM (active),,,
CC1=C(C)C(=O)C(C(CCCCCC(=O)O)c2ccccc2)=C(C)C1=O (configuration not stated),61.1,,,,inactive,inactive,inactive
Cc1ccc(/C(=C\CN2CCCC2)c2ccccn2)cc1,48.9,31.6 µM (active),28.2 µM (active),28.2 µM (active),,,
CCOc1ccc(Cc2nccc3cc(OCC)c(OCC)cc23)cc1OCC,94.1,39.8 µM (active),,39.8 µM (active),inactive,,
CN(C)CCOC(c1ccccc1)c1ccc(Br)cc1 (configuration not stated),63.8,11.2 µM (active),11.2 µM (active),11.2 µM (active),,,
C[C@@H](C1=C(CCN(C)C)Cc2ccccc21)c1ccccn1,89,12.6 µM (active),10 µM (active),10 µM (active),,,
CN(C)CCn1nnnc1SCC1=C(C(=O)O)N2C(=O)[C@@H](NC(=O)Cc3csc(N)n3)[C@H]2SC1,40.8,17.8 µM (active),28.2 µM (active),28.2 µM (active),,,

SMILES,efficacy [1] [%],AC50 [2],AC50 [3],AC50 [4],outcome [3],outcome [2],outcome [4]
N#C/C(=C1/SC[C@@H](c2ccc(Cl)cc2Cl)S1)n1ccnc1,68.3,39.8 µM (active),,39.8 µM (active),inactive,,
CN(C)C/C=C(/c1ccc(Br)cc1)c1cccnc1,51.4,39.8 µM (active),,35.5 µM (active),inactive,,
CCCCCCOC(=O)NC(=N)c1ccc(NCc2nc3cc(C(=O)N(CCC(=O)OCC)c4ccccn4)ccc3n2C)cc1,128,3.55 µM (active),3.16 µM (active),3.16 µM (active),,,
Nc1c2c(nc3ccccc13)CCCC2,49.8,31.6 µM (active),31.6 µM (active),31.6 µM (active),,,
O=C1NCN(c2ccccc2)C12CCN(CCCC(c1ccc(F)cc1)c1ccc(F)cc1)CC2,83.4,1.41 µM (active),1.26 µM (active),1.26 µM (active),,,
CCCCCCCCCCCC[N+](C)(C)Cc1ccccc1,-253,22.4 µM (active),2.51 µM (active),2.51 µM (active),,,
CC1CCCCN1CCCOC(=O)c1ccc(OC2CCCCC2)cc1 (configuration not stated),86.1,8.91 µM (active),7.94 µM (active),7.94 µM (active),,,
CCN(CC)CCOC(=O)C1(c2ccccc2)CCCC1,69.1,28.2 µM (active),20 µM (active),20 µM (active),,,
CCN(CC)CCOC(=O)C(Cc1cccc2ccccc12)CC1CCCO1 (configuration not stated),78.5,12.6 µM (active),11.2 µM (active),11.2 µM (active),,,
Cc1nc2sccn2c(=O)c1CCN1CCC(=C(c2ccc(F)cc2)c2ccc(F)cc2)CC1,82.1,17.8 µM (active),15.8 µM (active),15.8 µM (active),,,
C[C@@H]1O[C@@H](O[C@@H]2C=C3CC[C@@H]4[C@H](CC[C@]5(C)[C@@H](c6ccc(=O)oc6)CC[C@]45O)[C@@]3(C)CC2)[C@H](O)[C@H](O)[C@H]1O,35.7,8.91 µM (active),7.94 µM (active),7.94 µM (active),,,
Clc1ccc(CSC(Cn2ccnc2)c2ccc(Cl)cc2Cl)cc1 (configuration not stated),-183,5.62 µM (active),4.47 µM (active),4.47 µM (active),,,
CN(C)[C@@H]1C(=O)C(C(=O)NCN2CCCC2)=C(O)[C@@]2(O)C(=O)C3=C(O)c4c(O)cccc4[C@@](C)(O)C3C[C@@H]12 (some centres not stated),145,11.2 µM (active),11.2 µM (active),11.2 µM (active),,,
C[C@]12Cc3nonc3C[C@@H]1CC[C@@H]1[C@@H]2CC[C@@]2(C)[C@H]1CC[C@]2(C)O,48.4,15.8 µM (active),17.8 µM (active),17.8 µM (active),,,
O=C1C(c2[nH]c3ccccc3c2O)=Nc2ccccc21,51.6,,,,inactive,inactive,inactive
COc1ccc2c(c1)c(CC(=O)O)c(C)n2C(=O)c1ccc(Cl)cc1,67.4,,,,inactive,inactive,inactive
CN1CCCC(n2nc(Cc3ccc(Cl)cc3)c3ccccc3c2=O)CC1 (configuration not stated),78.3,3.16 µM (active),3.16 µM (active),3.16 µM (active),,,
CNCCC(Oc1ccccc1OC)c1ccccc1 (configuration not stated),84.9,22.4 µM (active),17.8 µM (active),17.8 µM (active),,,
O=C(N[C@@H]1N=C(c2ccccc2F)c2cccc3c2N(CC3)C1=O)c1cc2ccccc2[nH]1,-148,25.1 µM (active),15.8 µM (active),15.8 µM (active),,,
CCCCOc1cc(C(=O)OCCN(CC)CC)ccc1N,52.2,31.6 µM (active),31.6 µM (active),31.6 µM (active),,,

SMILES,efficacy [1] [%],AC50 [2],AC50 [3],AC50 [4],outcome [3],outcome [2],outcome [4]
CSc1ccc2c(c1)C(N1CCN(C)CC1)Cc1ccccc1S2 (configuration not stated),-190,3.55 µM (active),3.16 µM (active),3.16 µM (active),,,
C=CC[C@]1(O)CC[C@H]2[C@@H]3CCC4=CC(=O)CCC4=C3C=C[C@@]21C,89.4,28.2 µM (active),,35.5 µM (active),inactive,,
O=C(Nc1ccc(Cl)cc1)Nc1ccc(Cl)c(C(F)(F)F)c1,-174,28.2 µM (active),8.91 µM (active),8.91 µM (active),,,
CC(=O)c1ccc2c(c1)N(CCCN(C)C)c1ccccc1S2,87,12.6 µM (active),12.6 µM (active),12.6 µM (active),,,
CC(C)C[C@@H]1[C@H](c2ccccc2)OC(=O)N1CCCN1CCCCCC1,64.2,12.6 µM (active),8.91 µM (active),8.91 µM (active),,,
O=C(c1ccc(F)cc1)C1CCN(CCn2c(=S)[nH]c3ccccc3c2=O)CC1,48.9,35.5 µM (active),17.8 µM (active),17.8 µM (active),,,
CCCC(C(=O)OCCN(CC)CC)(c1ccccc1)c1ccccc1,-182,3.16 µM (active),2.24 µM (active),2.24 µM (active),,,
CCCN(CCC)C(=O)C(CCC(=O)OCCCN1CCN(CCOC(=O)Cc2c(C)n(C(=O)c3ccc(Cl)cc3)c3ccc(OC)cc23)CC1)NC(=O)c1ccccc1 (configuration not stated),156,6.31 µM (active),5.62 µM (active),5.62 µM (active),,,
CC(C(O)c1ccccc1)N(C)CCOC(c1ccccc1)c1ccccc1 (configuration not stated),65,3.16 µM (active),2.82 µM (active),2.82 µM (active),,,
CN(C)CCOC(c1ccccc1)c1ccccc1,60.8,20 µM (active),17.8 µM (active),17.8 µM (active),,,
CCCCc1ccc2nc(NC(=O)OC)[nH]c2c1,19,15.8 µM (active),,,inactive,,inactive
Cc1cccc(CN2CCN(C(c3ccccc3)c3ccc(Cl)cc3)CC2)c1 (configuration not stated),38.6,22.4 µM (active),22.4 µM (active),22.4 µM (active),,,
CO[C@@H]1[C@@H](O[C@@H]2O[C@H](C)[C@@H](O[C@H]3C[C@@](C)(O)[C@@H](O)[C@H](C)O3)[C@H](N(C)C)[C@H]2O)[C@@H](CC=O)C[C@@H](C)[C@@H](O[C@@H]2CC[C@H](N(C)C)[C@@H](C)O2)/C=C/C=C/C[C@@H](C)OC(=O)C[C@H]1OC(C)=O,64.5,3.16 µM (active),3.55 µM (active),3.55 µM (active),,,
Cc1ccc2c(c1)c1c3n2CCNC3CCC1 (configuration not stated),68.3,28.2 µM (active),28.2 µM (active),28.2 µM (active),,,
CCCCC[C@H](O)C=C[C@H]1[C@H](O)CC(=O)[C@H]1CC=CCCCC(=O)O,75.7,8.91 µM (active),7.08 µM (active),7.08 µM (active),,,
CCCCCCCCOc1ccccc1C(=O)Nc1ccc(C(=O)OCC[N+](C)(CC)CC)cc1,-202,10 µM (active),2.51 µM (active),2.51 µM (active),,,
Nc1c2ccccc2nc2ccccc12,59,,,,inactive,inactive,inactive
CC[n+]1c(-c2ccccc2)c2cc(N)ccc2c2ccc(N)cc21,67.8,28.2 µM (active),14.1 µM (active),14.1 µM (active),,,
